Where “and” joins values, the source holds several entries; their conditions need not be identical. Identical values can stand only once. Hit rate of the full screen: of about 5,500 compounds, about 2,000 (36%) were called active. About 18% were inconclusive and are not listed. No stated cut-off is given here; in the data, active means normalized growth mostly below about 0.91 (no sharp cut-off); inconclusive means no clear call, values can overlap the other calls; inactive means mostly above about 0.92. This is one part of the list.
Assay: chemical genetic growth profiling, strain panel (AID 1159580);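 further: tested at 20 µM; growth read once vehicle control cultures reached saturation at 30 °C; 1 = growth at the plate median or of vehicle wells; lower values mean less growth of the strain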
Conditions: S. cerevisiae deletion strains, growth OD

Measured: normalized growth

COc1ccc(OC)c(C(O)CNC(=O)CN)c1 (stereo not given)
inactive: locus YAL021C, strain ccr4, hits give low values 0.984 | locus YAL026C, strain drs2, hits give low values 1 | locus YAL030W, strain snc1, hits give low values 1.01 | locus YBL061C, strain skt5, hits give low values 1.01 | locus YBR009C, strain hhf1, hits give low values 1 | locus YBR021W, strain FUR4, hits give low values 1.02 | locus YBR023C, strain chs3, hits give low values 1 | locus YBR171W, strain sec66, hits give low values 1.02 | locus YBR229C, strain ROT2, hits give low values 0.961 | locus YBR231C, strain swc5, hits give low values 1 | locus YBR279W, strain paf1, hits give low values 1.01 | locus YCL011C, strain gbp2, hits give low values 1.01 | locus YCL016C, strain dcc1, hits give low values 1.01 | locus YCL029C, strain bik1, hits give low values 0.987 | locus YCL061C, strain MRC1, hits give low values 1.01 | locus YCL069W, strain vba3, hits give low values 1.01 | locus YCR088W, strain abp1, hits give low values 0.996 | locus YDL005C, strain med2, hits give low values 1 | locus YDL035C, strain GPR1, hits give low values 0.986 | locus YDL040C, strain nat1, hits give low values 0.997 | locus YDL074C, strain BRE1, hits give low values 0.962 | locus YDL101C, strain DUN1, hits give low values 0.987 | locus YDL134C, strain PPH21, hits give low values 1 | locus YDL185W, strain tfp1, hits give low values 0.979 | locus YDL192W, strain arf1, hits give low values 0.964 | locus YDR001C, strain nth1, hits give low values 0.997 | locus YDR069C, strain doa4, hits give low values 1 | locus YDR101C, strain arx1, hits give low values 0.98 | locus YDR137W, strain rgp1, hits give low values 1.01 | locus YDR150W, strain NUM1, hits give low values 0.993 | locus YDR159W, strain sac3, hits give low values 0.989 | locus YDR162C, strain NBP2, hits give low values 0.983 | locus YDR195W, strain ref2 0.977 | locus YDR297W, strain sur2, hits give low values 1 | locus YDR318W, strain mcm21, hits give low values 0.982 | locus YDR334W, strain swr1, hits give low values 1.01 | locus YDR335W, strain msn5, hits give low values 1 | locus YDR388W, hits give low values 0.983 | locus YDR392W, strain spt3, hits give low values 1.02 | locus YDR502C, strain sam2, hits give low values 0.981 | locus YEL003W, strain gim4, hits give low values 0.998 | locus YEL037C, strain rad23, hits give low values 1 | locus YEL061C, strain CIN8 (second series), hits give low values 1.01 | locus YEL061C, strain CIN8, hits give low values 0.979 | locus YER015W, strain faa2, hits give low values 1.02 | locus YER016W, strain bim1, hits give low values 1 | locus YER110C, hits give low values 0.973 | locus YER111C, strain swi4, hits give low values 1.01 | locus YER155C, strain BEM2 (second series), hits give low values 1.01 | locus YER155C, strain BEM2, hits give low values 1 | locus YER167W, strain BCK2, hits give low values 1.01 | locus YFR010W, strain ubp6, hits give low values 1.01 | locus YGL078C, strain dbp3, hits give low values 0.974 | locus YGL086W, strain mad1, hits give low values 0.979 | locus YGL167C, strain pmr1, hits give low values 0.995 | locus YGL173C, strain kem1, hits give low values 0.995 | locus YGL227W, strain vid30, hits give low values 1 | locus YGL240W, strain doc1, hits give low values 1.02 | locus YGL248W, strain PDE1, hits give low values 0.967 | locus YGL253W, strain hxk2, hits give low values 1.02 | locus YGR135W, strain pre9, hits give low values 0.999 | locus YGR229C, strain SMI1, hits give low values 0.99 | locus YGR252W, strain gcn5, hits give low values 0.956 | locus YHR013C, strain ard1, hits give low values 1.01 | locus YHR027C, strain rpn1, hits give low values 0.999 | locus YHR030C, strain SLT2, hits give low values 1 | locus YHR079C, strain IRE1 (second series), hits give low values 0.991 | locus YHR079C, strain IRE1, hits give low values 1.01 | locus YHR094C, strain hxt1, hits give low values 0.978 | locus YHR129C, strain ARP1, hits give low values 0.996 | locus YHR142W, strain chs7, hits give low values 0.997 | locus YIL066C, strain RNR3, hits give low values 0.969 | locus YIL073C, strain SPO22, hits give low values 0.985 | locus YIL125W, strain kgd1, hits give low values 0.975 | locus YIR030C, strain dcg1, hits give low values 0.986 | locus YJL092W, strain hpr5, hits give low values 1.01 | locus YJL095W, strain BCK1 (second series), hits give low values 1 | locus YJL095W, strain BCK1, hits give low values 0.975 and 1.03 | locus YJL115W, strain asf1, hits give low values 1 | locus YJL129C, strain trk1, hits give low values 0.999 | locus YJL134W, strain LCB3, hits give low values 0.991 | locus YJL154C, strain vps35, hits give low values 0.992 | locus YJL164C, strain tpk1, hits give low values 1 | locus YJL166W, strain qcr8, hits give low values 1 | locus YJL168C, strain set2, hits give low values 0.976 | locus YJL187C, strain SWE1 (second series), hits give low values 0.958 | locus YJL187C, strain SWE1, hits give low values 1 | locus YJR043C, strain POL32, hits give low values 0.944 | locus YJR066W, strain TOR1, hits give low values 1 | locus YJR075W, strain HOC1, hits give low values 0.993
